± gives the standard deviation of the averaged measurements. Over roughly 4,100 sequences, “relative kcat/Km (krel) vs genomic leader AAAGAU” has its median near 1.7; the highest 2% begin near 6.5. The list comes from a sample in which the highest values are over-represented; it also holds similar and randomly drawn sequences.
Target: T1, E. coli RNase P holoenzyme (M1 P RNA + rnpA protein) (UniProt P0A7Y8)
T1 sequence: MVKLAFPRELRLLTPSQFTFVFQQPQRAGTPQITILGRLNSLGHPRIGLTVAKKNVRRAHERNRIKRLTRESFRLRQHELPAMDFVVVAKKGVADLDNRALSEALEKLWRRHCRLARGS
Assay: relative kcat/Km (krel) vs genomic leader AAAGAU (relative (reference leader = 1)); higher = faster RNase P cleavage
Procedure: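 HTS-Kin: a pool of ptRNA-Met (21C construct) with all 4096 combinations of 5' leader nucleotides N(-6) to N(-1) was processed in vitro by E. coli RNase P (P RNA + rnpA/C5 protein) under multiple-turnover conditions at 37 C, pH 8, 17.5 mM MgCl2. Residual substrate was Illumina-sequenced at several fractions reacted, and relative kcat/Km (krel) was computed by internal competition kinetics, calibrated to the genomic leader (AAAGAU = 1). The listed hexamer is the varied N(-6)..N(-1) leader (DNA letters), and it sits between a fixed 5' stem-loop flank (GCAUGCACGAAAGUGCGUGCUAUGAA) and the mature tRNA-Met starting GGCUACGUAGCUCAGUUGG. Two technical replicates are averaged.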

[1] = fraction of substrate reacted: ~9-10% (9.79% repeat 1, 9.1% repeat 2)
[2] = fraction of substrate reacted: ~13-16% (15.68% repeat 1, 13.17% repeat 2)
[3] = fraction of substrate reacted: ~26-29% (28.66% repeat 1, 26.4% repeat 2)

Sequence	relative kcat/Km [1]	relative kcat/Km [2]	relative kcat/Km [3]
CTCGCT	1.9 ± 0.4	2.61 ± 0.72	3.67 ± 0.94
ATCTAC	4.97 ± 1.4	6.58 ± 2	9.08 ± 4.5
TTCATG	2 ± 2	2.08 ± 0.48	4.3 ± 1.5
GGATGG	–	–	0.8644 ± 0.0076
TAAACA	1.85 ± 0.81	1.35 ± 0.24	1.75 ± 0.52
GTCTCG	2.29 ± 1.9	2.35 ± 0.054	4.3 ± 1.1
GCTTAT	2.2 ± 0.24	3.15 ± 0.31	4.62 ± 1.7
AATCAT	3.17 ± 2	2.88 ± 0.24	4.38 ± 1.7
AGTTCT	2.55 ± 0.89	3.08 ± 1.2	4.6 ± 1.6
GAGGTG	–	–	0.61 ± 0.57
TTTTAT	4.55 ± 1.4	5.6 ± 0.89	8.5 ± 3.9
GTCCGA	3.87 ± 0.72	5.56 ± 1	8.22 ± 3.4
CAAACG	–	0.172 ± 0.13	0.797 ± 0.69
GTCGCC	4.34 ± 1.4	5.5 ± 0.42	7.93 ± 3.1
ATCAGG	0.528 ± 0.016	–	1.41 ± 0.062
AGTAAT	2.83 ± 0.62	3.38 ± 0.27	5.07 ± 2.3
ATCAGA	3.76 ± 2	4.59 ± 0.2	7.03 ± 1.9
CCCTCA	2.47 ± 1.3	3.63 ± 0.37	3.95 ± 0.28
TTGCGG	0.933 ± 0.76	0.256 ± 0.11	1.14 ± 0.22
AACCAT	2.62 ± 1.1	2.62 ± 0.3	4.77 ± 2
CTCTAG	3.37 ± 2.2	3.41 ± 0.89	5.82 ± 2
CGCAAT	1.86 ± 0.36	2.82 ± 1.1	4.14 ± 1.8
ATTGAA	2.28 ± 0.51	2.44 ± 0.32	3.48 ± 1.1
TACGTA	2.14 ± 0.53	2.47 ± 0.38	3.67 ± 1.2
CGAGAG	0.809 ± 0.14	–	0.931 ± 0.1

Sequence	relative kcat/Km [1]	relative kcat/Km [2]	relative kcat/Km [3]
CATTTG	–	–	1.49 ± 0.39
TTTTGA	3.16 ± 0.88	4.56 ± 1.3	6.55 ± 2.4
CTCGAC	5.18 ± 1.3	6.72 ± 2.8	9.16 ± 4.6
GGCTAC	1.69 ± 1.4	1.98 ± 0.51	2.81 ± 1.3
CACTCT	3.97 ± 1.4	4.52 ± 0.75	6.37 ± 2.3
AGCACC	2.38 ± 0.45	2.12 ± 1.5	3.05 ± 1.8
AACAAG	–	1.32 ± 0.57	3.26 ± 0.69
ATCCCT	2.7 ± 0.55	3.48 ± 0.4	4.42 ± 1.8
ACCCGA	3.55 ± 0.39	4.06 ± 0.66	5.44 ± 1.5
TCACAT	3.6 ± 1.2	4.18 ± 0.55	6.08 ± 2.7
CTCCAA	4.23 ± 2.1	4.62 ± 0.048	6.98 ± 2.8
GGGTTC	0.445 ± 0.035	0.916 ± 0.37	0.82 ± 0.16
GTTTGC	2.91 ± 0.62	3.18 ± 0.81	5.13 ± 1.9
TTCACC	3.91 ± 1.2	5.63 ± 0.6	8.13 ± 3
CCACAC	1.98 ± 0.78	2.63 ± 0.9	3.97 ± 1.5
AACTAA	2.93 ± 0.16	4.29 ± 1.7	6.5 ± 3.1
ATCGCT	2.5 ± 0.7	2.34 ± 0.31	3.27 ± 0.6
TCCACT	2.76 ± 1.1	3.06 ± 0.4	4.72 ± 1.1
AGTCAC	4.5 ± 2.3	4.987 ± 0.032	7.1 ± 2.9
TTTCTA	2.15 ± 0.72	2.3 ± 0.57	2.89 ± 1.2
AATTAC	3.5 ± 1.7	3.97 ± 0.31	5.32 ± 1.9
CACCTA	2.32 ± 0.25	2.44 ± 0.4	3.68 ± 1.3
TCATAG	1.97 ± 1.4	1.66 ± 0.34	3.6 ± 0.47
GACAAC	3.9 ± 0.94	3.84 ± 1.1	6.93 ± 3.1
CAAGCT	1.48 ± 1.3	0.905 ± 0.4	1.37 ± 0.37

Sequence	relative kcat/Km [1]	relative kcat/Km [2]	relative kcat/Km [3]
ATGTCA	1.69 ± 0.74	1.97 ± 0.16	2.71 ± 1
CAAAAC	1.4 ± 0.17	1.59 ± 0.4	2.51 ± 0.41
CCGTGC	1.254 ± 0.0079	0.908 ± 0.54	1.84 ± 0.71
CACATT	3.5 ± 1.3	4.74 ± 0.66	6.23 ± 2.3
TTCTGA	4.7 ± 2.6	5.18 ± 0.91	7.63 ± 2.7
GACTAG	1.77 ± 1.4	2.58 ± 0.6	4.67 ± 1.3
GTCCGC	3.94 ± 0.68	5.24 ± 1.4	8 ± 3.3
GTCCAT	4.26 ± 0.8	6.41 ± 1.5	9.1 ± 4.4
TTCTTG	1.95 ± 1.7	1.96 ± 0.17	4 ± 1.1
GATTAG	2.16 ± 2.1	2.42 ± 0.093	3.68 ± 1.1
ATTTAC	4.31 ± 1.7	4.75 ± 0.58	6.43 ± 2.2
ATCCGT	–	–	2.3 ± 2.1
TAACAG	–	1.33 ± 0.61	2.19 ± 0.52
TGCGAG	–	0.318 ± 0.22	1.39 ± 0.28
TGCTAT	2.93 ± 0.94	2.69 ± 0.56	3.79 ± 1.5
GGGGCC	0.798 ± 0.048	0.576 ± 0.47	0.579 ± 0.14
ATCCTC	3.86 ± 1.3	4.11 ± 1.6	4.92 ± 2
AGTTAA	3.63 ± 1.5	5.9 ± 0.68	7.15 ± 2.6
TTATAC	4.34 ± 1.3	5.2 ± 0.6	7.47 ± 2.9
ATCCAC	4.03 ± 1.7	4.47 ± 0.19	6.76 ± 2.2
GGTAGG	–	–	1.74 ± 0.56
AGGGGG	–	–	1.11 ± 1
GTCCTT	3.67 ± 1	4.82 ± 0.56	7.02 ± 2.8
TTCCTC	4.47 ± 1.9	5.25 ± 0.81	6.88 ± 2.5
AAATTC	2.35 ± 1.4	1.98 ± 0.19	2.34 ± 0.6

Sequence	relative kcat/Km [1]	relative kcat/Km [2]	relative kcat/Km [3]
ATCTTC	3.23 ± 1.1	4.36 ± 0.71	6.11 ± 2.2
ACGTAT	2.73 ± 1.2	3.73 ± 1.2	5 ± 1.8
ACTTAC	3.88 ± 2.3	4.09 ± 0.096	5.29 ± 1.6
CGTATA	2.37 ± 0.34	2.75 ± 0.17	3.94 ± 1.5
AATTAA	2.86 ± 2	3.37 ± 0.39	4.73 ± 1.6
ACCATA	2.8 ± 1.8	2.2 ± 0.51	3.64 ± 0.82
ACGAAA	1.79 ± 0.39	1.66 ± 0.37	2.72 ± 1.1
AATGTT	0.792 ± 0.16	0.821 ± 0.55	1.29 ± 0.62
ACTCAC	2.6 ± 1.1	2.87 ± 0.13	4.43 ± 1.7
TATGCC	2.71 ± 0.41	1.72 ± 0.22	2.97 ± 1.5
GAATTA	1.25 ± 0.15	1.82 ± 0.37	2.25 ± 0.75
GACCAT	3.62 ± 2.1	3.91 ± 0.13	5.96 ± 1.9
TACTGC	3.83 ± 1.5	4.1 ± 0.86	5.96 ± 1.5
CTTCTT	2.75 ± 1.4	3.05 ± 0.55	3.45 ± 0.96
GACAAA	4.01 ± 1.6	4.49 ± 0.5	6.91 ± 2.5
CTCCAT	4.25 ± 0.86	5.67 ± 1.3	8.48 ± 4
TACTAG	3.46 ± 2	3.248 ± 0.0033	5.53 ± 2
GTCTTT	4.65 ± 1.2	5.87 ± 1.4	8.44 ± 3.8
GCCTAG	2.58 ± 1.6	1.57 ± 0.49	3.67 ± 1.2
TACTTA	3.1 ± 0.66	4.1 ± 0.88	5.63 ± 2.6
CTCATA	3.84 ± 2.5	4.93 ± 0.27	6.23 ± 2.5
CTGAAG	–	–	2.05 ± 0.18

— the supplement of paper PMC9433436
